Compounds with a hit are over-represented: about 17% of the library has one in this group of screens.
S2 tox – viability counter-screen for ATXN expression inhibitors | S2 cells (HEK-293 line with an ATXN2-luciferase reporter) viability, CellTiter-Fluor protease fluorescence, 24 h | Potency, µM (series often up to 56.7 µM), most hits filed as cytotoxic | 0.49% of 400,000 active | AID 651635; note: nearly all actives have a fitted effect of over 40% in size
DT40 TDP1 CPT – DT40-hTDP1 cell growth loss with CPT | chicken DT40 Tdp1-/-;hTDP1 cells + 20 nM CPT, ATP luminescence, 48 h | Potency, µM (series often up to 46.2 µM), hits mostly inhibitors | 12% of 420,000 active | AID 686979; note: nearly all actives have a fitted effect of over 55% in size
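Chicken DT40 Tdp1-/- cells complemented with human TDP1, 400 cells/well, exposed to compounds plus 20 nM camptothecin for at least 48 h at 37 C; viability read as ATP content by CellTiter-Glo luminescence.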
TGFb inhibitor – TGF-b pathway inhibition | HepG2 CAGA-GFP TGF-b/SMAD3 reporter, GFP fluorescence, 18 h; TGF-beta stimulated, 500 pg/mL final | AID 588855 | 1.2% of 410,000 active | Potency, µM (titrated, usually from 46.1 µM), hits mostly inhibitors; note: nearly all actives have a fitted effect of over 65% in size
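Inhibition was scored as loss of TGF-beta-induced (500 pg/mL final, 18 hours, 37 degrees C) GFP in HEPG2 cells carrying a CAGA-GFP reporter, in DMEM with 1% FBS. Well GFP was summed per cell; Activity was normalised to unstimulated and stimulated DMSO wells, then concentration-response fitting.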
ATXN2 expr inh – inhibitors of ATXN2 expression; HEK-293 ATXN2-luciferase reporter, luminescence, 24 h; Potency, µM (top dose mostly 57 µM), usual class: inhibitors; 0.72% of 360,000 active; note: nearly all actives have a fitted effect of over 55% in size
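qHTS (up to 57 uM final) was run with 24 h compound exposure of reporter cells at 37 °C. Each well was multiplexed: SteadyGlo luminescence measured ATXN2-luciferase expression after a fluorogenic Gly-Phe-AFC viability readout (25 uM final).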
DT40 TDP1 no CPT – qHTS for Inhibitors of human tyrosyl-DNA phosphodiesterase 1 (TDP1): qHTS in cells in absence of CPT; DT40 Tdp1-/- hTDP1 cells, no CPT, ATP luminescence, 48 h; Potency, µM (titrated, usually from 46.2 µM), usual class: inhibitors; 15% of 420,000 active; AID 686978, 2013; note: nearly all actives have a fitted effect of over 55% in size
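Readout: luminescence from CellTiter-Glo after 30 min in the dark at RT. Cells: DT40 Tdp1-/- with stable hTDP1, 400/well. Exposure: compounds alone, ≥48 hr, 37 °C.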
HepG2 viability – HepG2 cytotoxicity, counter-screen for TGF-b inhibitors; HepG2 CAGA-GFP viability, ATP luminescence, 18 h; Potency, µM (titrated, usually from 46.1 µM), most hits filed as cytotoxic; 0.76% of 410,000 active
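CellTiter-Glo luminescence gave cytotoxicity after 18 hours at 37 degrees C. The cells were HepG2 CAGA-GFP in 1% FBS DMEM, stimulated with 500 pg/mL TGF-beta after compound addition. %Activity was normalised to no-cell wells (complete cell-killing) and DMSO (no toxicity), and curves were fitted and classified.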
Of the large screens only hits and unclear results are named; the others gave an inactive call. Calls come from the whole dose curve; as a rule, active = well fitted curve in the direction sought with a large enough effect; inconclusive = small, poorly fitted or top-dose-only effect, or another doubt; inactive = no such curve, though single readings can be large; an effect the other way counts as inactive or inconclusive.

Cc1ccc(OCCCCCCN2CCNCC2)c(Br)c1	S2 tox inconclusive, DT40 TDP1 CPT inconclusive, TGFb inhibitor inconclusive, DT40 TDP1 no CPT 21µM
Cc1ccc(C(O)c2ncc(-c3ccc(F)cc3)[nH]2)c(C)c1 (centres undefined)	DT40 TDP1 CPT inconclusive, DT40 TDP1 no CPT inconclusive
Cc1ccc2nc(-c3cccs3)c(Nc3c(C)cccc3C)n2c1	S2 tox inconclusive, DT40 TDP1 CPT 23µM, TGFb inhibitor inconclusive, ATXN2 expr inh inconclusive, DT40 TDP1 no CPT 26µM
COc1cccc(/C=C/C(=O)NNC(=O)c2cc(C)oc2C)c1	none
CC1=C(/C=N/Nc2ccc([N+](=O)[O-])cc2[N+](=O)[O-])C(C)(C)CCC1	DT40 TDP1 CPT inconclusive, DT40 TDP1 no CPT 18.4µM
CCN(CC(=O)Nc1ccc(S(=O)(=O)N2CCCCC2)cc1)Cc1ccccc1	DT40 TDP1 CPT 12µM, DT40 TDP1 no CPT inconclusive
CCN(CC)c1ccc(NC(=O)C(NS(=O)(=O)c2cccs2)C(C)C)c(C)c1 (centres undefined)	DT40 TDP1 CPT 21µM, DT40 TDP1 no CPT 21µM
NC(=O)N/N=C/c1ccc(-c2cccc(C(F)(F)F)c2)o1	none
COc1ccc(N2CCN(C(=O)c3cc(-c4cccs4)nc4ccccc34)CC2)cc1	DT40 TDP1 CPT inconclusive, DT40 TDP1 no CPT inconclusive
CC(C)(C)c1ccc(C(=O)N2CCN(C(=O)C3CCCCC3)CC2)cc1	DT40 TDP1 CPT 15µM, DT40 TDP1 no CPT inconclusive
CC(C)CCNC(=O)CSc1nc2ccsc2c(=O)n1Cc1ccccc1Cl	DT40 TDP1 CPT inconclusive, DT40 TDP1 no CPT inconclusive (no result: S2 tox, ATXN2 expr inh)
Cc1cc(C)cc(-n2c(C)cc(C(=O)C(=O)Nc3ccccc3F)c2C)c1	none
CC(C)(C)c1nnc(NC(=O)C2CCN(C(=O)c3ccccc3)CC2)s1	DT40 TDP1 CPT 14µM, DT40 TDP1 no CPT inconclusive (no result: S2 tox, ATXN2 expr inh)
CC1Nc2ncnc(N3CCc4ccccc4C3)c2N(Cc2ccc(Cl)cc2)C1=O (centres undefined)	DT40 TDP1 CPT inconclusive, TGFb inhibitor inconclusive, DT40 TDP1 no CPT inconclusive
Cc1cccc(C)c1NC(=O)Nc1csc2c1CCCC2	none (no result: S2 tox, ATXN2 expr inh)
CC(C)(C)NC(=O)NC(=O)CN1CCN(C(c2ccccc2)c2ccccc2)CC1	DT40 TDP1 CPT 9.2µM, DT40 TDP1 no CPT inconclusive
CCn1c(COc2ccccc2C)nnc1SCC(=O)N1CCN(c2ccccc2)CC1	S2 tox inconclusive, DT40 TDP1 CPT inconclusive, TGFb inhibitor inconclusive, ATXN2 expr inh 14.1µM, DT40 TDP1 no CPT 23.1µM
Cc1ccc(CN(Cc2ccco2)C(=O)c2ccco2)cc1	DT40 TDP1 CPT inconclusive
CC(C)(C)[C@@H]1CCC(=O)N(CC[C@H](N=[N+]=[N-])c2ccccc2)CC1	S2 tox inconclusive, DT40 TDP1 CPT inconclusive, TGFb inhibitor inconclusive, DT40 TDP1 no CPT 18µM
O=C(O)c1cccc2c1C(=O)N(c1ccc3c(c1)Cc1ccccc1-3)C2=O	none
COc1ccc(NS(=O)(=O)c2ccc(NC(=S)NC(=O)/C=C/c3ccccc3)cc2)nn1	DT40 TDP1 CPT 12µM, DT40 TDP1 no CPT 16µM
CCOc1ccc(NC2=CC(=O)C(=O)c3ccccc32)cc1	S2 tox inconclusive, DT40 TDP1 CPT 2.3µM, TGFb inhibitor 4.5µM, DT40 TDP1 no CPT 3.3µM
COc1ccc2c(c1)-c1nc(-n3ncc(C(=O)NCc4cccnc4)c3C3CC3)ncc1CC2	DT40 TDP1 no CPT 23µM (no result: TGFb inhibitor, ATXN2 expr inh, HepG2 viability)
CCOc1ccccc1C(=O)N(Cc1ccco1)Cc1ccccc1F	DT40 TDP1 CPT 21µM, DT40 TDP1 no CPT 21µM (no result: S2 tox, ATXN2 expr inh)
COc1ccc(C2CC(c3cccs3)=NN2S(=O)(=O)c2ccc(C)cc2)cc1 (centres undefined)	DT40 TDP1 CPT 23µM, DT40 TDP1 no CPT 23µM
COC(=O)c1cc(CNC(=O)c2cnsn2)cc(NC(=O)c2ccccc2OC)c1	DT40 TDP1 CPT inconclusive, DT40 TDP1 no CPT inconclusive (no result: TGFb inhibitor, ATXN2 expr inh, HepG2 viability)
CCOc1ccccc1NC(=O)CSc1nnc(CNC(=O)c2cc(OC)c(OC)c(OC)c2)o1	none

High-throughput results: PubChem BioAssay, National Center for Advancing Translational Sciences (NCATS)
